From PubChem BioAssay (NCI)
Compounds without any hit were thinned out: in the full panel of roughly 83,000, 20% have a hit.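 Testing used 96-well plates and a 48-hour single-concentration exposure. Example: -40 means 40% of the starting cells died.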 Unmarked numbers belong to inactive results. Calls of active or inactive are those of the source. The calls were made as follows: active = growth percent below 10; inactive = the rest.

Assays:
Assay in all cases: NCI-60 one-dose screen, 48 h (100 = growth as untreated, 0 = no growth, -100 = all killed)
Conditions in all cases: 10 µM
SK-MEL-2 melanoma = tested on: SK-MEL-2 melanoma
EKVX NSCLC = tested on: EKVX NSCLC
SN12C renal = tested on: SN12C renal
UO-31 renal = tested on: UO-31 renal
TK-10 renal = tested on: TK-10 renal
ACHN renal = tested on: ACHN renal
CAKI-1 renal = tested on: CAKI-1 renal
A498 renal = tested on: A498 renal
CCRF-CEM leukemia = tested on: CCRF-CEM leukemia
MOLT-4 leukemia = tested on: MOLT-4 leukemia

SMILES	growth (SK-MEL-2 melanoma)	growth (EKVX NSCLC)	growth (SN12C renal)	growth (UO-31 renal)	growth (TK-10 renal)	growth (ACHN renal)	growth (CAKI-1 renal)	growth (A498 renal)	growth (CCRF-CEM leukemia)	growth (MOLT-4 leukemia)
CCOc1ccccc1/C=N\N=C\c1ccccc1O	100%	91.5%	93.5%	52%	121%	100%	92.9%	91.2%	71.6%	72.5%
Cc1ccc(S(=O)(=O)N/N=C2\CCCc3ccccc32)cc1	103%	93.6%	112%	88.1%	119%	94.9%	89.8%	91.8%	91.8%	101%
O=C(N/N=C/c1ccc([N+](=O)[O-])cc1)c1ccccc1Nc1cccc(C(F)(F)F)c1	80.9%	92.4%	99.5%	78.4%	173%	91%	76.9%	-6.91% (active)	91.9%	109%
O=C(CSc1nnc(-c2cccnc2SCc2ccccc2)o1)Nc1nc(Cl)cc(Cl)n1	102%	103%	103%	67.7%	109%	103%	95.8%	112%	101%	95.7%
COc1cc(C2CC(c3cc(Cl)c(C)cc3O)=NN2c2ccc(S(N)(=O)=O)cc2)cc(OC)c1OC (configuration not stated)	37.7%	16.9%	13.7%	4.12% (active)	15.3%	3.29% (active)	11.4%	43.3%		
O=C(N/N=C/c1cc([N+](=O)[O-])ccc1O)c1cccc2ccccc12	66.4%	33.5%	51.1%	19.1%	46.3%	15.7%	19.9%	62.4%	-8.77% (active)	9.21% (active)
NS(=O)(=O)Oc1ccc(NC(=O)C2CCCCCC2)cc1	106%	85.1%	99.1%	82.1%	105%	97.3%	87.4%	122%	89.4%	104%
COc1ccc(C(=O)N2C=Cc3ccccc3C2C#N)cc1 (configuration not stated)	101%	99.4%	89.3%	73.9%	100%	96.4%	87.3%	91.1%	92.7%	83.4%
O=C(O)c1cc([N+](=O)[O-])ccc1Oc1ccccc1	103%	97.9%	95.3%	83.5%	88.5%	101%	101%	102%	101%	
Cc1cc(=O)n2nnc3cc(C(F)(F)F)ccc3n12	99.2%	107%	106%	84%	93.6%	108%	113%	103%	103%	91.3%
CC(=O)OC1C=CC(OC(C)=O)O1 (configuration not stated)	88.9%	99.3%	89.8%	59.4%	102%	97.9%	89%	81.3%	76.6%	90%
CC(C)(C)OC(=O)CC(S(=O)(=O)c1ccccc1)S(=O)(=O)c1ccccc1	114%	112%	96.1%	61.4%	21.4%	17.8%	90.6%	102%	46.9%	82.7%
Cc1cc(CCNC=O)c(C)c2c1sc1ccccc12	109%	56.6%	79.7%	91.2%	94.4%	99.8%	80.7%	72.8%	84%	94.5%
COc1cc(/C=C/c2cc(/C=C/c3ccc(O)c(OC)c3)n(C(=O)Nc3ccc(C)cc3)n2)ccc1O	-14% (active)	20.3%	18.3%	0.972% (active)	28.5%	16.1%	8.65% (active)	-12% (active)	0.439% (active)	0.114% (active)
CCN(CC)CCN1c2nc3ccccc3cc2Sc2cc3ccccc3nc21	-35.9% (active)	-3.38% (active)	27%	-64.1% (active)	82%	24.9%	8.6% (active)	25.7%	-27.3% (active)	-47.8% (active)
C=CCNCCN1C(=O)c2ccc3c4c(ccc(c24)C1=O)C(=O)N(CCNCC=C)C3=O	-45.9% (active)	-82% (active)	-78% (active)	-58.4% (active)	-6.43% (active)	-56.3% (active)	-64.2% (active)	-73.7% (active)	4.83% (active)	-18.3% (active)
O=C(Cn1cc(CO)nn1)Nc1nc2ccccc2s1	107%	94.1%	96.5%	72.6%	106%	104%	88.9%	118%	103%	104%
COc1ccc(/C(C#N)=C/c2ccccc2OC)cc1	15.9%	64.6%	47.3%	52.2%	53%	44.1%	39%	25.6%	16.2%	21.3%
CN(C)c1ncnc2c1nnn2C1OC(CO)C(O)C1O (configuration not stated)	-17.2% (active)	39.9%	18.7%	8.73% (active)	-2.87% (active)	5.56% (active)	7.19% (active)	22.3%	8.83% (active)	8.29% (active)
CCN(CC)c1ccc(/C=C2\SC(=O)C(Nc3nnc(-c4cccnc4SCc4ccccc4)o3)C2=O)cc1 (configuration not stated)	33.8%	55.8%	61.4%	53.7%	44.3%	51.2%	41.2%	9.41% (active)	50.6%	61.9%
CC(=O)Nc1ccc(CC[C@H]2CCC/C=C/[C@@H]3C[C@H](O)C[C@H]3[C@H](O)/C=C/C(=O)O2)cc1	-28.6% (active)	8.89% (active)	5.85% (active)	6.87% (active)	-45.5% (active)	4.68% (active)	16%	-32.9% (active)	-4.29% (active)	-6.82% (active)
O=C(/C=C/c1cccc(B(O)O)c1)c1cccc(B(O)O)c1	44.8%	56.3%	-3.76% (active)	-82.5% (active)	-11.7% (active)	0.0369% (active)	-8.72% (active)	65.5%	-13.8% (active)	2.84% (active)
CN1CCN(CCCn2c(=O)c3sc4ncccc4c3n3nnc(-c4ccccc4)c23)CC1	-10.7% (active)	2.42% (active)	47.5%	-74.5% (active)	-44.3% (active)	-6.48% (active)	-39.2% (active)	64.6%	-14.7% (active)	-20% (active)
CCOC(=O)C1=CSC2=NC3=C(CCC/C3=C\c3ccc(Cl)cc3)C(c3ccc(Cl)cc3)N12 (configuration not stated)	106%	91.6%	95%	95.2%	119%	107%	103%	78.1%	87.8%	82.2%
CCOC(=O)c1cocc1C(=O)O	105%	103%	105%	93.3%	118%	111%	107%	112%	74.1%	86.5%
O=C1c2ccccc2C(=O)N1CCCCNc1ccccc1	121%	127%	50.4%	61.7%	117%	104%	101%	70.2%	21.3%	49.7%
Cc1cc(C)nc(NS(=O)(=O)c2ccc(Nc3nc4nc(NCc5ccccc5)nc(-c5ccc(O)cc5)c4c(=O)[nH]3)cc2)n1	4.65% (active)	26.7%	33.1%	10.9%	10.3%	15.6%	33.1%	42.5%	19.6%	-1.75% (active)
